Assay results published in PubChem BioAssay (NCATS).
Records with an inconclusive call do not appear. The source made the active and inactive calls. The call rests on the fitted dose curve; in most records, active means well fitted curve in the direction sought with a large enough effect; inconclusive means small, poorly fitted or top-dose-only effect, or another doubt; inactive means no such curve, though single readings can be large; an effect the other way counts as inactive or inconclusive.

Key:
MCC-26 = test: qHTS assay to identify novel small-molecules to repurpose for Merkel cell carcinoma treatment (AID 1296009); details: MCC and control cell lines, CellTiter-Glo viability, 72 h; series mostly up to 46 µM; further: nearly all actives have a fitted effect of over 60% in size
Procedure, shortened: (§1)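 Cells exposed to NPC (8-point) and MIPE (11-point) compound dilutions for 72 hr at 37 degree celsius; viability read by CellTiter-Glo luminescence, normalized to no-cell and DMSO in-plate controls.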

MKL-1 = test: as above; details: MCC and control cell lines, CellTiter-Glo viability, 72 h; series mostly up to 46 µM
Procedure, shortened: as §1

MKL-2 = test: as above; details: MCC and control cell lines, CellTiter-Glo viability, 72 h; series mostly up to 46 µM
Procedure, shortened: as §1

NIH3T3 = test: as above; details: MCC and control cell lines, CellTiter-Glo viability, 72 h; at 44.8 µM (top of the series) unless noted
Procedure, shortened: as §1

UISO = test: as above; details: MCC and control cell lines, CellTiter-Glo viability, 72 h; series mostly up to 46 µM
Procedure, shortened: as §1

WaGa = test: as above; details: MCC and control cell lines, CellTiter-Glo viability, 72 h; series mostly up to 46 µM
Procedure, shortened: as §1

C33A = test: Primary qHTS to identify gynecologic anti-cancer compounds using libraries of approved drugs and bioactive compounds (AID 1345084); details: Gynecologic cancer cell panel viability, ATPlite luminescence, 48 h; series mostly up to 57.5 µM; further: nearly all actives have a fitted effect of over 55% in size
Procedure, shortened: (§2)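 Cells, 1,000 per well, were allowed to settle for 16 h at 37 C before compound addition. Five concentrations were tested for 48 h, and viability was read by ATPlite luminescence after 15 min at room temperature.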

CASKI = test: as above; details: Gynecologic cancer cell panel viability, ATPlite luminescence, 48 h; series mostly up to 57.5 µM
Procedure, shortened: as §2

Es-2 = test: as above; details: Gynecologic cancer cell panel viability, ATPlite luminescence, 48 h; series mostly up to 57.5 µM
Procedure, shortened: as §2

HeLa = test: as above; details: Gynecologic cancer cell panel viability, ATPlite luminescence, 48 h; series mostly up to 57.5 µM
Procedure, shortened: as §2

Measured: Potency

C#Cc1cccc(Nc2ncnc3cc(OCCOC)c(OCCO)cc23)c1
inactive: MCC-26

O=c1c(O)c(-c2ccc(O)c(O)c2)oc2cc(O)ccc12
inactive: MCC-26 | MKL-1 | MKL-2

C[C@H](CCC(=O)O)[C@H]1CC[C@H]2[C@@H]3[C@H](O)C[C@@H]4C[C@H](O)CC[C@]4(C)[C@@H]3CC[C@]12C
inactive: MCC-26 | MKL-1 | MKL-2 | NIH3T3 | UISO | WaGa

CC(C)N(CC[C@H](c1ccccc1)c1cc(CO)ccc1O)C(C)C
inactive: MCC-26 | MKL-1 | MKL-2 | NIH3T3 | UISO | WaGa

C[N+](C)([O-])CCNc1ccc(NCC[N+](C)(C)[O-])c2c1C(=O)c1c(O)ccc(O)c1C2=O
inactive: MCC-26

COC(=O)[C@@H]1CC2=CC(=O)CC[C@]2(C)[C@@]23O[C@@H]2C[C@@]2(C)[C@H](CC[C@@]24CCC(=O)O4)[C@@H]13
inactive: MCC-26 | MKL-1 | MKL-2 | NIH3T3 | UISO | WaGa

C[C@H]1COc2c(N3CCN(C)CC3)c(F)cc3c(=O)c(C(=O)O)cn1c23
inactive: MCC-26 | MKL-1 | MKL-2 | NIH3T3 | UISO | WaGa

C=C(C)[C@@H]1CC[C@]2(C)CC[C@]3(C)[C@H](CC[C@@H]4[C@@]5(C)CC[C@H](O)C(C)(C)[C@H]5CC[C@]43C)[C@@H]12
inactive: MCC-26 | MKL-1 | MKL-2 | NIH3T3 | UISO | WaGa

O=C(C=CC=Cc1ccc2c(c1)OCO2)N1CCCCC1
inactive: MCC-26 | MKL-1 | MKL-2 | NIH3T3 | UISO | WaGa

Cc1cn([C@@H]2O[C@H](CO)[C@@H](O)[C@H]2F)c(=O)[nH]c1=O
inactive: MCC-26 | MKL-1 | MKL-2 | NIH3T3 | UISO | WaGa | C33A | CASKI | Es-2 | HeLa

N#Cc1ccc(COC[C@H]2O[C@@H](n3c(NCc4ccc(Cl)c(Cl)c4)nc4c(N)ncnc43)[C@@H](O)[C@@H]2O)cc1
inactive: MCC-26

NC(=O)c1cccc(-c2cccc(OC(=O)NC3CCCCC3)c2)c1
inactive: MCC-26 | MKL-1 | MKL-2 | NIH3T3 | UISO | WaGa

O=C(O)[C@H](CC(=O)N1C[C@@H]2CCCC[C@H]2C1)Cc1ccccc1
inactive: MCC-26 | MKL-1 | MKL-2 | NIH3T3 | UISO | WaGa

Nc1nc2c(c(=O)[nH]1)N(C=O)[C@H](CNc1ccc(C(=O)N[C@@H](CCC(=O)O)C(=O)O)cc1)CN2
inactive: MCC-26 | MKL-1 | MKL-2 | NIH3T3 | UISO | WaGa

O=c1[nH]c(=O)n([C@H]2C[C@@H](O)[C@@H](CO)O2)cc1C=CBr
inactive: MCC-26 | MKL-1 | MKL-2 | NIH3T3 | UISO | WaGa

NC(=O)c1ncn([C@@H]2O[C@H](CO)[C@@H](O)[C@@H]2O)c1N
inactive: MCC-26 | MKL-1 | MKL-2 | NIH3T3 | UISO | WaGa

C=CC1=C(C(=O)O)N2C(=O)[C@@H](NC(=O)C(=NO)c3csc(N)n3)[C@H]2SC1
inactive: MCC-26 | MKL-1 | MKL-2 | NIH3T3 | UISO | WaGa

CC[C@H]1OC(=O)[C@H](C)[C@@H](O[C@H]2C[C@@](C)(OC)[C@@H](O)[C@H](C)O2)[C@H](C)[C@@H](O[C@@H]2O[C@@H](C)C[C@H](N(C)C)[C@@H]2O)[C@](C)(O)C[C@@H](C)C(=O)[C@H](C)[C@@H](O)[C@]1(C)O
inactive: MCC-26 | MKL-1 | MKL-2 | NIH3T3 | UISO | WaGa

Nc1nc(N)c2nc(-c3cccc(O)c3)c(-c3cccc(O)c3)nc2n1
inactive: MCC-26

Oc1cc2c(cc1O)C1c3ccc(O)c(O)c3OCC1(O)C2 (stereo not given)
inactive: MCC-26 | MKL-1 | MKL-2 | NIH3T3 | UISO | WaGa

C[C@]12CCC(=O)C=C1[C@@H]1CC1[C@H]1[C@H]3[C@@H]4C[C@H]4[C@@]4(CCC(=O)O4)[C@@]3(C)CC[C@H]12 (stereo not given in full)
inactive: MCC-26 | MKL-1 | MKL-2 | NIH3T3 | UISO | WaGa

C[C@]12C=CC(=O)N[C@@H]1CC[C@H]1[C@H]3CC[C@@H](C(=O)Nc4cc(C(F)(F)F)ccc4C(F)(F)F)[C@@]3(C)CC[C@@H]12
inactive: MCC-26 | MKL-1 | MKL-2 | NIH3T3 | UISO | WaGa

OC[C@H]1OC(O)C[C@@H](O)[C@H]1O (stereo not given in full)
inactive: MCC-26 | MKL-1 | MKL-2 | NIH3T3 | UISO | WaGa

COc1cc2c(cc1O)CCC1C2CC[C@@]2(C)C1CC[C@@H]2O (stereo not given in full)
inactive: MCC-26
